Experimental findings from ChEMBL document CHEMBL1157539, “Thousands of chemical starting points for antimalarial lead identification” (Nature, 2010) are described below.

Holding throughout (assay type): functional
Assay [1] concerns Plasmodium falciparum. The assay can be described thus: GSK_TCMDC: Inhibition of Plasmodium falciparum 3D7 in whole red blood cells, using parasite LDH activity as an index of growth. Test compounds present at 2uM.
Assay [2] relates to Plasmodium falciparum. As to the kind of experiment: GSK_TCMDC: Inhibition of Plasmodium falciparum Dd2 in whole red blood cells, using parasite LDH activity as an index of growth. Test compounds present at 2uM.
In the next assay the test system is HepG2. The assay can be described thus: GSK_TCMDC: Percent inhibition of human HepG2 cell line. Test compounds present at 10uM.

Regarding `O=c1cc(NCCC2CC=CCN2Cc2ccc(Cl)c(Cl)c2)[nH]c2ccccc12` (stereo unspecified), the Inhibition (usually the percentage by which the read-out fell short of the control) in the assay on Plasmodium falciparum [1] was found to be 94%; with Plasmodium falciparum [2], 77%; in the assay with HepG2, 7%.
For `O=C(Nc1cccc(OCCN2CCCC2)c1)Nc1ccc(Cl)c(Cl)c1.O=C(O)C(F)(F)F`, in that order: 98%, 22% and 3%.
For `COc1ccccc1NC(=O)OC(COc1ccc(N)cc1)CN1CC=C(c2ccccc2)CC1.O=C(O)C(F)(F)F` (stereo unspecified), in that order: 90%, 81% and 16%.
For `COc1ccc2ncc(F)c(CCN3CCC(NCc4cc(C)c5c(c4)OCCO5)CC3)c2n1.Cl`, in that order: 100%, 67% and 20%.
For `O=C(N[C@H]1CCN(Cc2ccc(OCCN3CCNCC3)c(Cl)c2)C1)c1ccc(Cl)c(Cl)c1.O=C(O)C(F)(F)F`, the Inhibition worked out at 100% in the assay with Plasmodium falciparum [1], 5% with Plasmodium falciparum [2] and 50% with HepG2.
With `O=C(N[C@H]1CCN(Cc2ccc(OCCCN3CCCCC3)cc2)C1)c1cc(Cl)cc(Cl)c1`, the Inhibition in the assay with Plasmodium falciparum [1] is on record as 99%; with Plasmodium falciparum [2], 35%; with HepG2, 13%.
The matching figures for `CCN1CCN(c2ccc(Nc3ccnc4ccc(Br)cc34)cc2)CC1`: 98%, 86% and 37%.
The matching figures for `Cl.c1ccc(Oc2ccc(Nc3ccnc4cc(-c5ccc(CN6CCNCC6)o5)ccc34)cc2)nc1`: 100%, 99% and 7%.
The matching figures for `O=C(Nc1ccc(OC2CCN(Cc3ccc(F)cc3)CC2)cc1)c1cccs1.O=C(O)C(F)(F)F`: 84%, 52% and 6%.
Take `COc1c(C2CCN(CCCCNC(=O)C=Cc3cc4cc(Cl)ccc4o3)CC2)ccc2c1CCCC2`: the results for the Inhibition with Plasmodium falciparum [1], in the assay on Plasmodium falciparum [2] and with HepG2 were 87%, 19% and 33%, respectively.
For `Cc1cccc2nc(-c3ccc(-c4cccc(CNCc5ccc(S(C)(=O)=O)cc5)c4)s3)[nH]c12.O=C(O)C(F)(F)F`, in that order: 100%, 91% and 31%.
The matching figures for `Cl.O=C(N[C@@H](Cc1cc(F)cc(F)c1)[C@H](O)CNCc1cccc(C(F)(F)F)c1)c1cc(C2CCCC2)cc(N2CCCC2=O)c1`: 95%, 45% and 37%.
Take `COc1cc(CN2CCC(C(=O)Nc3ccc(-c4cccc(C)c4)cc3)CC2)ccc1O`: the Inhibition was found to be 100% with Plasmodium falciparum [1], 85% with Plasmodium falciparum [2] and 25% in the assay on HepG2.
For `Cc1cccc2nc(-c3ccc(-c4ccc(NC(=O)Nc5ccc(Cl)c(Cl)c5)cc4)s3)[nH]c12`, in that order: 100%, 100% and 100%.
For `COc1ccc(CNC2CCN(C)CC2)cc1-c1ccc(S(=O)(=O)NC2CCC2)cc1.O=C(O)C(F)(F)F`, in that order: 98%, 76% and 58%.
For `CCCN(C(=O)c1ccccc1C)c1nnc(-c2ccccc2C)s1`, in that order: 90%, 65% and 16%.
As for `COc1ccc(CNCc2ccsc2)cc1-c1ccc(S(=O)(=O)NCCN2CCCC2)s1.O=C(O)C(F)(F)F`, the Inhibition in the assay with Plasmodium falciparum [1] is reported as 100%; in the assay on Plasmodium falciparum [2] it was 34%; in the assay with HepG2, 39%.
On to `CC(C)CNCc1cccc(-c2ccc(CN(C(=O)NCCc3ccccc3)C3CCN(Cc4ccccc4)CC3)cc2)c1.O=C(O)C(F)(F)F`, for which the figures for the Inhibition in the assay with Plasmodium falciparum [1], in the assay on Plasmodium falciparum [2] and in the assay with HepG2 were 98%, 47% and 99%, respectively.
Regarding `COc1cc(NC(=O)/C=C/c2cc(F)cc(F)c2F)cc(OCCN2CCC(O)(c3ccccc3)CC2)c1.O=C(O)C(=O)O`, the Inhibition in the assay with Plasmodium falciparum [1] is listed as 100%; in the assay on Plasmodium falciparum [2] it was 82%; in the assay with HepG2, 54%.
Regarding `CCCc1ccc(S(=O)(=O)NC2CCN(c3ccnc(Nc4ccc(OC)cc4)n3)C2)cc1` (stereo unspecified), the Inhibition stood at 89% in the assay with Plasmodium falciparum [1], 45% in the assay on Plasmodium falciparum [2] and 42% with HepG2.
In the case of `CCN1CCC(N(Cc2ccc(-c3ccc(C(F)(F)F)cc3)cc2)C(=O)Cn2c(CCc3cccc(F)c3F)cc(=O)c3cn(C)nc32)CC1.O=C(O)C(O)C(O)C(=O)O`, the values for the Inhibition in the assay on Plasmodium falciparum [1], with Plasmodium falciparum [2] and in the assay on HepG2 were 95%, 87% and 27%, respectively.
The matching figures for `CCc1ccc(CN2CCC(C(=O)Nc3ccc(-c4nc5ccccc5[nH]4)cc3)CC2)o1`: 99%, 94% and 29%.
As to `NCCNc1ccnc2cc(Cl)ccc12`, the Inhibition worked out at 100% in the assay with Plasmodium falciparum [1], 54% in the assay on Plasmodium falciparum [2] and 9% in the assay on HepG2.
The matching figures for `CCOc1ccc(S(=O)(=O)N(C)c2ccc(OCC(=O)Nc3nccs3)cc2)cc1`: 95%, 4% and 8%.
For `COc1cc(-c2ccc(-c3cnc(N)nc3OC)[nH]2)cc(OC)c1OC`, in that order: 100%, 54% and 0%.
The matching figures for `O=C(Cn1c(=O)cnc2ccccc21)Nc1cccc(C(=O)Nc2cccc(C(F)(F)F)c2)c1`: 90%, 66% and 0%.
`O=C(c1cc(-c2cccs2)n[nH]1)N1CCN(S(=O)(=O)c2ccc(Br)cc2)CC1`: the values for the Inhibition with Plasmodium falciparum [1], in the assay on Plasmodium falciparum [2] and with HepG2 were 93%, 95% and 0%, respectively.
